The nature of test [1]: qHTS of pediatric cancer cell lines to identify multiple opportunities for drug repurposing: Primary screen for U-2 OS cells (AID 1347096). Also: nearly all actives have a fitted effect of over 50% in size. Put shortly:
(§1)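 Cells (500-1,000/well) in growth media were settled 5 h at 37 degrees C, then given compounds for 48 h. Viability was read as CellTiter-Glo luminescence. Primary runs used MIPE at 11 points (0.78 nM-46 µM) and NPC at 8 points (0.59 nM-46 µM); follow-ups used 11 points.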
In general terms: In qHTS, concentration-response curves come from the screen itself.

Test [2] in a line: qHTS of pediatric cancer cell lines to identify multiple opportunities for drug repurposing: Primary screen for Saos-2 cells (AID 1347097). Also: nearly all actives have a fitted effect of over 40% in size. In short, it runs like this:
(§2)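 ATP-based luminescence (CellTiter-Glo) quantifies viability after a 48-hour exposure. Compounds are dosed across 8 or 11 final concentrations; DMSO and 2.3 µM bortezomib serve as controls.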

Test [3] in a line: qHTS of pediatric cancer cell lines to identify multiple opportunities for drug repurposing: Primary screen for SK-N-SH cells (AID 1347098). Also: nearly all actives have a fitted effect of over 65% in size. In short, it runs like this:
(§3)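 Cells (500-1,000/well) rested 5 h, then received compounds for 48 h; metabolically active cells were measured by CellTiter-Glo luminescence. Final concentrations spanned up to 46 µM (MIPE, 11-point) or 0.59 nM-46 µM (NPC, 8-point) in primary screens, 11-point in follow-ups.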

Test [4] in a line: qHTS of pediatric cancer cell lines to identify multiple opportunities for drug repurposing: Primary screen for NB1643 cells (AID 1347099). Also: nearly all actives have a fitted effect of over 50% in size. In short, it runs like this: as §2
Test [5] is described as follows: qHTS of pediatric cancer cell lines to identify multiple opportunities for drug repurposing: Primary screen for LAN-5 cells (AID 1347100). In short, it runs like this:
as §1

A short description of test [6]: qHTS of pediatric cancer cell lines to identify multiple opportunities for drug repurposing: Primary screen for Rh18 cells (AID 1347102). Also: nearly all actives have a fitted effect of over 65% in size. Put shortly: as §1
Test [7] can be described thus: qHTS of pediatric cancer cell lines to identify multiple opportunities for drug repurposing: Primary screen for OHS-50 cells (AID 1347103). Also: nearly all actives have a fitted effect of over 40% in size. In short, it runs like this: as §3
The nature of test [8]: qHTS of pediatric cancer cell lines to identify multiple opportunities for drug repurposing: Primary screen for RD cells (AID 1347104). Also: nearly all actives have a fitted effect of over 55% in size. Put shortly: as §2
Test [9] is described as follows: qHTS of pediatric cancer cell lines to identify multiple opportunities for drug repurposing: Primary screen for MG 63 (6-TG R) cells (AID 1347105). Also: nearly all actives have a fitted effect of over 50% in size. Put shortly:
as §2

Test [10] can be described thus: qHTS of pediatric cancer cell lines to identify multiple opportunities for drug repurposing: Primary screen for BT-12 cells (AID 1347101). Also: nearly all actives have a fitted effect of over 25% in size. Put shortly: as §3

SMILES strings stand for the structures. Results filed as inconclusive are left out. Active and inactive are the calls of the source. Calls follow the shape of the dose curve; as a rule, active = well fitted curve in the direction sought with a large enough effect; inconclusive = small, poorly fitted or top-dose-only effect, or another doubt; inactive = no such curve, though single readings can be large; an effect the other way counts as inactive or inconclusive.
Potency is read from the fitted curve at half-maximal effect.

`CN(C)c1nc(Cc2ccc(NC(=O)c3ccc4ccccc4c3)cc2)nc(Cl)c1CC(=O)O`: the Potency entry in test [1], in test [2], in test [3], in test [4], in test [5] and in test [6] was “inactive” throughout. Moreover, the Potency result in test [7], in [8] and in test [9] was “inactive” each time.

`O=C(C=Cc1c(C(=O)O)[nH]c2cc(Cl)cc(Cl)c12)Nc1ccccc1`: the Potency entry in test [1], in test [2], in test [3], in test [4], in test [5] and in test [6] was “inactive” throughout. Further, the Potency entry in test [7], in [8] and in [9] was “inactive” in each case.

As for `COc1cc(Nc2ncc(F)c(Nc3ccc4c(n3)N(COP(=O)(O)O)C(=O)C(C)(C)O4)n2)cc(OC)c1OC`, the Potency in test [1] is 4.69 µM (active); in test [2] it was 1.18 µM (active); in test [3] it was 4.29 µM (active); in [4], 0.187 µM (active); in test [5] it was 1.87 µM (active); in test [6], 1.87 µM (active). Besides, the results for the Potency in [7], in [8] and in test [9] were 1.22 µM (active), 3.32 µM (active) and 0.935 µM (active), respectively.

As to `CC[C@H]1CN2CCc3cc(OC)c(OC)cc3[C@H]2C[C@@H]1C[C@@H]1NCCc2cc(OC)c(OC)cc21`, the Potency in test [1] was 1.18 µM (active); in test [2] it was 0.526 µM (active); in [3] it was 0.341 µM (active); in test [4], 0.418 µM (active); in test [5] it was 0.833 µM (active); in test [6], 2.09 µM (active). For the same molecule, the values for the Potency in test [7] and in test [8] were 0.485 µM (active) and 0.469 µM (active), respectively.

Turning to `O=C(Nc1ncc(-c2cc(C(F)F)nn2-c2c(Cl)cccc2Cl)s1)C1CC1`, the Potency was 1.87 µM (active) in test [1]; 0.209 µM (active) in test [2]; 0.482 µM (active) in test [3]; 3.32 µM (active) in [4]; 0.332 µM (active) in test [5]; 0.968 µM (active) in [10]. The Potency in test [7] was 0.432 µM (active); in [8], 0.418 µM (active).

As for `CNC(=O)c1c(F)cccc1Nc1nc(Nc2cc3c(cc2OC)CCN3C(=O)CN(C)C)nc2[nH]ccc12`, the Potency result in [1] is “inactive”. The Potency in test [2] was 2.09 µM (active); in test [3], 8.57 µM (active); in [4], 0.132 µM (active); in [5] it was 0.0526 µM (active); in [6], 8.33 µM (active); in test [8], 0.662 µM (active). The Potency in test [9] was 18.7 µM (active).

As to `Cc1cc(Nc2nc(N[C@@H](C)c3ccc(F)cc3)c(C#N)cc2F)n[nH]1`, the Potency entry in test [1] and in test [10] was “inactive” each time. The Potency in test [2] is 2.35 µM (active); in [3], 3.41 µM (active); in test [4], 0.935 µM (active); in test [5], 0.418 µM (active); in test [6], 5.9 µM (active); in test [9], 3.72 µM (active).

Regarding `CCOc1cc2ncc(C#N)c(Nc3ccc(F)c(Cl)c3)c2cc1NC(=O)C=CCN(C)C`, the Potency entry in test [1] was “inactive”. The Potency in test [2] was 2.96 µM (active); in test [3], 0.341 µM (active); in test [4], 1.05 µM (active); in test [10], 7.69 µM (active); in [6], 10.5 µM (active); in [7], 0.137 µM (active). Besides, the Potency in test [8] was 0.526 µM (active).

In the case of `Cc1ccc(C(=O)Nc2ccc(CN3CCN(C)CC3)c(C(F)(F)F)c2)cc1C#Cc1cnc2cccnn12`, the Potency in test [1] was 5.9 µM (active); in test [2], 2.35 µM (active); in test [3], 6.07 µM (active); in test [4], 23.5 µM (active); in [5], 11.8 µM (active); in test [6], 2.09 µM (active). For the same molecule, the Potency was 1.09 µM (active) in test [7], 3.32 µM (active) in test [8] and 7.43 µM (active) in [9].

`Clc1cccc(-n2nnnc2NCc2ccccc2Oc2ccccn2)c1Cl`: the Potency result in test [1], in test [2], in test [3], in [4], in [6] and in [8] was “inactive” each time. For the same molecule, the Potency entry in [9] was “inactive”.

Regarding `CC1COC2(CCN(c3nc(=O)c4cc(C(F)(F)F)cc([N+](=O)[O-])c4s3)CC2)O1` (stereo not given), the Potency entry in test [1], in test [2], in test [3], in test [4], in test [10] and in [6] was “inactive” throughout. Besides, the Potency result in test [7], in test [8] and in test [9] was “inactive” throughout.

For `CC[C@@H]1C(=O)N(C)c2cnc(Nc3ccc(C(=O)NC4CCC(N5CCN(CC6CC6)CC5)CC4)cc3OC)nc2N1C(C)C` (stereo not given in full), the Potency in test [1] is 11.8 µM (active); in test [2] it was 0.526 µM (active); in [3] it was 0.607 µM (active); in test [4] it was 0.469 µM (active); in test [5], 0.0526 µM (active); in test [6], 6.62 µM (active). Further, the figures for the Potency in test [7], in test [8] and in [9] were 0.122 µM (active), 0.187 µM (active) and 11.8 µM (active), respectively.

For the molecule `CCCCCCCCCC(=O)N[C@@H](Cc1c[nH]c2ccccc12)C(=O)N[C@H](CC(N)=O)C(=O)N[C@@H](CC(=O)O)C(=O)N[C@@H]1C(=O)NCC(=O)N[C@@H](CCCN)C(=O)N[C@@H](CC(=O)O)C(=O)N[C@H](C)C(=O)N[C@@H](CC(=O)O)C(=O)NCC(=O)N[C@H](CO)C(=O)N[C@@H]([C@@H](C)CC(=O)O)C(=O)N[C@@H](CC(=O)c2ccccc2N)C(=O)O[C@@H]1C`, the Potency result in test [1], in [2], in [3], in [4], in [5] and in test [6] was “inactive” each time. Besides, the Potency entry in test [7] and in [8] was “inactive” each time.

As to `O=C1CCC[C@@H]2[C@H]3CCC[N+]4([O-])CCC[C@@H](CN12)[C@@H]34` (stereo not given in full), the Potency entry in test [1], in [2], in test [3], in [4], in test [6] and in [7] was “inactive” in each case. The Potency entry in test [8] and in test [9] was “inactive” each time.

Turning to `C=CC(=O)Nc1cc2c(Nc3ccc(F)c(Cl)c3)ncnc2cc1C#CC(C)(C)N1CCN(C)CC1`, the Potency in [1] was 7.43 µM (active); in test [2] it was 4.18 µM (active); in test [4], 0.526 µM (active); in [5], 2.96 µM (active); in test [10] it was 21.7 µM (active); in [6] it was 4.69 µM (active). Further, the Potency in [8] and in [9] was 5.9 µM (active) each time.

The values are drawn from PubChem BioAssay (NCATS).
